From PubChem BioAssay (NCI)
Compounds without any hit were thinned out: in the full panel of roughly 83,000, 20% have a hit.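 Compound tested at a single concentration for 48 hours in 96-well plates; a percent growth value below 10 was scored as active.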 Unmarked numbers belong to inactive results. Active and inactive are the calls of the source.

Columns and labels:
Test in all cases: NCI-60 one-dose screen, 48 h (100 = growth as untreated, 0 = no growth, -100 = all killed)
Settings in all cases: 10 µM unless noted
[1] = test system: SR leukemia
[2] = test system: RPMI-8226 leukemia
[3] = test system: OVCAR-8 ovarian
[4] = test system: OVCAR-5 ovarian
[5] = test system: OVCAR-4 ovarian
[6] = test system: SK-OV-3 ovarian
[7] = test system: IGROV1 ovarian
[8] = test system: OVCAR-3 ovarian
[9] = test system: HS 578T breast
[10] = test system: NCI/ADR-RES ovarian

SMILES	growth [1]	growth [2]	growth [3]	growth [4]	growth [5]	growth [6]	growth [7]	growth [8]	growth [9]	growth [10]
O=C(Nn1cnc2ccccc21)N1CCCC1	76.5%	150%	106%	95.7%	118%	104%	39.4%	104%	104%	119%
COc1cc(OC)cc(-c2ccc(-c3ccc(C(=N)N)cc3)s2)c1	-4.93% (active)	-58.2% (active)	-27.8% (active)	-82% (active)	-67.5% (active)	-81.9% (active)	-71.1% (active)	-86.2% (active)	-51.8% (active)	-51.4% (active)
O=C(Nc1ccccc1)Nc1ccc(Nc2ncnc3sc4c(c23)CCCC4)cc1	97.9%	99.3%	107%	119%	107%	99.6%	107%	103%	85.3%	107%
O=S(=O)(Cc1cccc2c(CS(=O)(=O)c3ccc(Cl)cc3)cccc12)c1ccc(Cl)cc1	94.7%	96.3%	71.1%	97.3%	100%	94.7%	91.4%	95.9%	70.8%	90%
Cc1ccc2c(O)c(O)cc(NC(C)CCCN)c2n1 (stereo not given)	89.5%	75%	30.7%	87.4%	6.99% (active)	102%	86.3%	10.8%	80.8%	91.3%
COc1cc(N)c2nccc(C)c2c1OC	55.5%	144%	96.4%	107%	94.4%	108%	385%	111%	104%	131%
CCCCCSc1ccc2nc(NC(=O)OCCC)sc2c1	34.2%	29.6%	65.8%	86.3%	35.1%	41.9%	55.4%	13.3%	23.9%	22.7%
COc1ccc(/C=C(/C(=O)N2CCCCC2)c2cc(OC)c(OC)c(OC)c2)cc1	13.6%	15.7%	34.4%	35.1%	56.8%	27.6%	42%	-19.2% (active)	20.9%	6.26% (active)
CCCC(=O)Nc1ccccc1C(=O)O	93.1%	109%	91.1%	99.5%	101%	104%	110%	94.7%	102%	96.3%
O=[N+]([O-])c1ccc(-c2ncc(-c3ccc(O)cc3O)[nH]2)cc1	-28.9% (active)	74.1%	101%	125%	104%	116%	97.6%	105%	70.9%	115%
